In PubChem BioAssay (NCI):
Compounds without any hit were thinned out: in the full panel of roughly 83,000, 20% have a hit.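 Growth was measured after 48 h exposure to one concentration of compound in 96-well plates. Values under 10 count as active.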 Activity calls are given as the source filed them.

These compounds were tested on NCI-H460 lung (assay: NCI-60 one-dose screen, 48 h (100 = growth as untreated, 0 = no growth, -100 = all killed)). Conditions: 10 µM unless noted.
With `C[C@H]1[C@@H](CC(=O)N[C@@H](Cc2coc3ccccc23)B(O)O)O[C@@H]2OC3(C)CC[C@H]4[C@H](C)CC[C@@H]1[C@@]24O3` the growth was 17% (inactive).
In the case of `O=C(NNC(=S)NC(=O)c1ccccc1)c1ccc(OCc2nc3ccc(Cl)cc3[nH]2)cc1`, the growth is reported as 11.6% (inactive).
`CC1=C(C)C(=O)C(NCCN2CCOCC2)=C(Br)C1=O` was tested, and the growth was 98% (inactive).
With `N#Cc1ccc(C(=O)NNC(=O)CSc2nc3sc4c(c3c(=O)n2-c2ccc(Cl)cc2)CCCC4)cc1` the growth was 51.8% (inactive).
For `CCCCCCCOc1ccc(S(=O)(=O)Nc2ccc(C)c(F)c2C(=O)O)cc1`, the growth was 102% (inactive).

These compounds were tested on HOP-92 NSCLC in the same assay as above. Conditions: 10 µM unless noted.
`O=C(CSc1nc2ccccc2c(=O)[nH]1)Nc1ccccc1C(=O)O` was tested, and the growth was 118% (inactive).
`Cn1cc(-c2cc(N)n3nc(-c4c[nH]c5ccccc45)cc3n2)c2ccccc21` was tested, and the growth was -59.5% (active).
For `Cc1cccc(/C=C/c2ccc(NC(=S)NCCCCN(C)C)cc2)c1`, the growth was -57.2% (active).
With `Cc1ccc(N=Nc2c(N)nn3c(-c4cc5ccccc5oc4=O)ccnc23)cc1` the growth was 49.9% (inactive).
For `O=C(Nc1nc2ccccc2s1)Nc1ccccc1Cl`, the growth was 74.3% (inactive).
In the case of `COc1ccc(NC(=O)CSc2nnc(-c3ccc(-c4nc5ccc(Cl)cc5[nH]4)cc3)o2)cc1`, the growth is reported as 4.79% (active).
`O=C1Nc2cc(-c3ccc(NS(=O)(=O)c4ccc(C(F)(F)F)cc4)cc3)ccc2/C1=C/c1ccc[nH]1` was tested, and the growth was 42.8% (inactive).
`COc1ccc(Nc2nnc(-c3c[nH]c4ccccc34)o2)cc1` was tested, and the growth was 84.5% (inactive).
`Cn1cc(-c2cc(N)n3nc(-c4c[nH]c5ccc(F)cc45)cc3n2)c2cccnc21` was tested, and the growth was -73.7% (active).
